# Experimental data from PubChem BioAssay AID504329 (Southern Research Specialized Biocontainment Screening …, 2011).
# Screen size: about 340,000 compounds; about 1,000 (0.29%) were called active. These entries were drawn from the full list. Measured potencies and affinities stand elsewhere. Unmarked numbers belong to inactive results. Rule as the data show it: inconclusive = inhibition above about 27% without an active follow-up result; inactive = below that.
# Assay: NS1A inhibition, H1N1 influenza, cell based functional assay (AID 504329)
# Settings: percent inhibition, at 12.5 µM, stronger effect = higher value
row,SMILES,inhibition [%]
1,COc1cc(/C=N\NC(=O)CN2CCOCC2)ccc1OCC(=O)Nc1ccc(C)c(C)c1,0.68
2,C/C(=N\N1CCN(Cc2ccc(Cl)cc2)CC1)c1ccc([N+](=O)[O-])cc1,1.56
3,CC(O)(Cc1ccccn1)Cc1ccccn1,3.66
4,CC(c1ccccn1)C(C)(O)C(C)c1ccccn1 (stereo unspecified),-2.07
5,COc1ccccc1N1CCN(Cc2cccc(OC)c2OC)CC1,-12
6,COc1ccccc1N1CCN(Cc2ccc(OC)c(OC)c2OC)CC1,0.22
7,COc1ccccc1N1CCN(Cc2cc3c(cc2Br)OCCO3)CC1,3.4
8,COc1ccccc1N1CCN(Cc2cccc(OC)c2O)CC1,0.66
9,Cc1onc(COc2ccccc2O)c1Br,-2.44
10,Cc1cccc(NC(=O)C2CCCN(S(=O)(=O)c3ccc4[nH]c(=O)ccc4c3)C2)n1 (stereo unspecified),5.77
11,CC(C)C(NC(=O)c1ccc(C(C)(C)C)cc1)C(=O)NC1=NCCS1 (stereo unspecified),8.12
12,Oc1cncc(-c2cccnc2)c1,-6.57
13,CN(C)c1ccc(-c2cc(O)c3ncccc3c2)cc1,21.2
14,c1cncc(-c2cnc3ccccc3c2)c1,-4.39
15,c1cc(-c2ccncc2)ccn1,-1.52
16,CC1(c2nnc(-c3ccc(Cl)cc3)o2)CC(c2c(Cl)cccc2Cl)=NO1 (stereo unspecified),-2.35
17,Cc1ccc(NC(=S)NCc2ccccc2)c(C)c1,-7.15
18,O=C(Cc1ccccc1)Nc1cc(C(=O)c2ccccc2)ccc1N1CCOCC1,-3.63
19,COc1ccc(C(=O)NCCNc2nc3ccc(C)cc3cc2C#N)cc1,-6.86
20,CN(CC1CCCN(CCc2ccc(Cl)cc2)C1)C(=O)CC(F)(F)F (stereo unspecified),-8.18
21,Cc1ccc(CNC(=O)C2CCC(=O)N(CCc3ccc(Cl)cc3)C2)s1 (stereo unspecified),-10
22,COc1ccc(C(=O)NC(C)CCCC(C)(C)O)cc1OC1CCN(C(C)=O)CC1 (stereo unspecified),-0.26

row,SMILES,inhibition [%]
1,Clc1ccc(-c2noc(COc3ccccc3)n2)cc1,-0.74
2,C/C(=N\NC(=O)C(c1ccccc1)c1ccccc1)c1ccccn1,-11.5
3,C/C(=N/NC(=O)CNC(=O)c1ccccn1)c1ccc([N+](=O)[O-])cc1,-5.71
4,CCOc1ccc(C(=O)NCCN2CCCCC2)c(OCC)c1,-19.7
5,Cc1ccc(NC(=O)CN(C)C(=O)c2ccc(NS(=O)(=O)c3ccc4[nH]c(=O)[nH]c4c3)cc2)cc1,2.9
6,O=C(COC(=O)C12CC3CC(CC(O)(C3)C1)C2)NC(=O)NCc1ccco1,-3.4
7,O=c1[nH]c(=S)[nH]c2scc(-c3ccc(Br)cc3)c12,-20.7
8,CCn1c(C)nc2cc(C(=O)N/N=C/c3cccc(O)c3O)ccc21,0.31
9,CCn1c(C)nc2cc(C(=O)N/N=C/c3cccc(OC)c3O)ccc21,5.9
10,O=C(O)c1cc(-c2ccccc2)nc2ccccc12,1.29
11,O=C(O)c1cc(-c2cccc3ccccc23)nc2ccccc12,-1.69
12,COc1ccc(C(=O)N2CCN(c3ncccn3)CC2)cc1[N+](=O)[O-],-14.3
13,O=C(NC(=S)Nc1ccc2oc(-c3ccncc3)nc2c1)c1ccccc1F,1.17
14,O=C(N/N=C/c1c[nH]c2ccccc12)c1ccc(Cl)cc1,3.88
15,c1ccc(-c2nnc(-c3ccccn3)s2)nc1,-1.25
16,c1ccc(-c2ccncc2)nc1,-0.28
17,c1ccc(-c2cnc(-c3ccccc3)nn2)cc1,10
18,c1ccc(-c2nn[nH]n2)nc1,-11.7
19,c1ccc(-c2nc3ccccc3[nH]2)nc1,13.8
20,Clc1ccc(-c2cnc3ccccc3n2)cc1,-9.76
21,c1ccc(-c2nc(-c3ccccn3)nc(-c3ccccn3)n2)nc1,7.93
22,Clc1ccc(OCc2nc(-c3ccccn3)n[nH]2)cc1,6.94

row,SMILES,inhibition [%]
1,COc1ccc(C(C)=O)cc1CN(c1ccccc1OC)S(=O)(=O)c1cccs1,13.1
2,Cc1cc(C)nc(SCc2ccc(C(=O)N/N=C/c3ccco3)cc2)n1,-4.36
3,CCCNS(=O)(=O)c1cccc(C(=O)NC2CCCc3ccccc32)c1 (stereo unspecified),-1.43
4,Cc1ccc(C)c(SCC(=O)NC2CCS(=O)(=O)C2)c1 (stereo unspecified),-12.1
5,CCCCCCCCNC(=O)c1cnccn1,-8.66
6,Nc1nc(N)nc(-c2ccccc2O)n1,1.67
7,c1cc(-c2n[nH]c(-c3ccncc3)n2)ccn1,-1.91
8,c1ccc(-c2nc3ccccc3nc2-c2ccccn2)nc1,0.35
9,Nc1nc(N)nc(-c2ccccc2-c2nc(N)nc(N)n2)n1,21.3
10,c1ccc(-c2nc(-c3ccccn3)no2)cc1,-0.45
11,c1ccc(-c2ccccn2)nc1,-0.49
12,CSc1nncc(-c2ccccc2)n1,-2.08
13,c1ccc(-c2n[nH]c(-c3ccccn3)n2)cc1,-0.5
14,CCN(CC)S(=O)(=O)c1ccc(N2CCOCC2)c(NC(=O)COc2ccccc2C)c1,-22.8
15,CCc1nc2ccccc2n1Cc1cc(=O)n2cc(C)ccc2n1,-1.64
16,CCOc1ccc(NC(=S)N2CCN(S(=O)(=O)c3ccccc3)CC2)cc1,24.8
17,CCc1nnc(N/N=C/c2ccccc2F)n1N,-9
18,CC(C)(C)c1nnc(N/N=C/c2ccccc2)n(N)c1=O,-3.79
19,Cc1nnc(N/N=C/c2ccccc2O)n1N,9.93
20,CCc1nnc(N/N=C/c2cc(C)c(C)cc2C)n1N,-3.56
21,CC(C)(C)c1nnc(N/N=C/c2ccc(O)cc2)n(N)c1=O,6.15
22,CC(C)(C)c1nnc(N/N=C/c2ccc(Br)cc2)n(N)c1=O,-5.94
